Compound activity from PubChem BioAssay.
Pf apPOL inh: Pf-apPOL inhibitors, biochemical, fluorescence; Recombinant Pf-apPOL, molecular beacon fluorescence, 1.5 h; inhibition, % at 10 µM; 0.25% of 210,000 active
mHTT-CaM PPI inh: mutant huntingtin-calmodulin interaction inhibitors – biochemical, AlphaScreen, primary screen | AID 1671202, 2021 | 3.6% of 190,000 active | inhibition, % at 15 µM | AlphaScreen His-mHTT/GST-CaM binding, luminescence
Hits are given with their value; i = inactive; nt = not tested or not shown. Shown is part of a subset that was picked to be rich in hits. No stated cut-off is given here; in the data, active means inhibition above about 50%; inactive means the rest.

SMILES | Pf apPOL inh | mHTT-CaM PPI inh
COc1ccc(Cl)c2c1NC(c1ccc(F)cc1)C1CC=CC21 (stereo unspecified) | i | 50
O=C(Nc1ccncc1)c1c(O)c2cccc3c2n(c1=O)CC3 | i | i
Cc1cccc(-n2c(=O)n(C3CC3)c(=O)c3c2ncn3C(C)C)c1 | i | i
CCc1ccccc1NC(=O)N1CC2CCCN2c2ccccc21 (stereo unspecified) | i | 78.7
CC(C)c1ccc(/C=C2/SC(N3CCOCC3)=NC2=O)cc1 | i | i
COc1ccccc1C1=NOC(C(=O)Nc2ccc(F)cc2F)C1 (stereo unspecified) | i | i
Cn1ccc2ccn(Cc3nc(C4CC4)no3)c(=O)c21 | i | i
CCOc1ccc(N2COc3ccc(F)cc3C2)cc1 | i | 59.0
CCn1cc2c3c(cccc31)CN(C(=O)c1ccccc1F)CC2 | i | 56
Cc1c(C)n(CC(O)CNc2ccccc2)c2ccccc12 (stereo unspecified) | i | 54
CN(C)c1ccc(-c2nc3n(n2)C(c2ccc(F)cc2)C2=C(CCCC2=O)N3)cc1 (stereo unspecified) | i | 51
CCc1c(C(=O)O)nnn1-c1ccc(C)cc1F | i | i
COc1cccc(/C=C2\C(=O)NN(c3ccc(C)c(Cl)c3)C2=O)c1 | i | i
COc1ccc(CNC(=O)c2cc3n(n2)CCCN(Cc2ccccc2)C3=O)c(OC)c1 | i | i
O=C(Cc1c[nH]c2ncccc12)NCc1ccc(C(F)(F)F)cc1 | 86 | i
O=C(COc1ccc(Cl)cc1Cl)NCCOC12CC3CC(CC(C3)C1)C2 | i | i
Cc1ccc(C(=O)N2CCN(C(=O)c3ccccc3)C2c2ccc(N(C)C)cc2)cc1 (stereo unspecified) | i | i
CCC(C)NC(=O)CC(NS(=O)(=O)c1ccc(F)cc1)c1cccc(OC)c1OC (stereo unspecified) | i | i
O=C(NCc1cccnc1)c1nc(-c2ccc(Cl)cc2)n2c1CCCCC2 | i | i
O=C(NC1CCCC1)C1CCN(C(=O)c2ccc(F)cc2)CC1 | i | i
Cc1[nH]nc2nc(SCC(=O)N3CCCC3)n(-c3cccc(Cl)c3)c(=N)c12 | i | i
Cc1[nH]nc2nc(SCC(=O)NCc3ccco3)n(-c3cccc(Cl)c3)c(=N)c12 | i | 50
COc1cc(C2Nc3c(F)cccc3C3C=CCC32)cc(Br)c1OC (stereo unspecified) | i | i
O=[N+]([O-])c1cccc(/C=C/c2ccccn2)c1 | 67 | i
COC(=O)c1ccccc1NC(=O)C(C#N)=Cc1c(F)cccc1Cl | i | nt
SMILES | Pf apPOL inh | mHTT-CaM PPI inh
Cc1cc(Cl)ccc1OCC(O)CNC(C)c1ccccc1 (stereo unspecified) | i | 58
COc1cccc(CNC(=O)CN(C)S(=O)(=O)c2ccc3[nH]c4c(c3c2)CCCC4)c1 | i | i
CC1(C)C2CCC1(C)C(OCC(O)CN1CCN(Cc3ccc(Cl)cc3)CC1)C2 (stereo unspecified) | i | 100
O=C(Cc1nc(-c2ccccn2)n[nH]1)Nc1cccc(Cl)c1 | i | 99.4
O=C(C1c2ccccc2Oc2ccccc21)N1CCN(CC(O)c2cccs2)CC1 (stereo unspecified) | i | i
N#CC1=C(N)N(c2sc3c(c2C#N)CCCCC3)C2=C(C(=O)CCC2)C1c1cccnc1 (stereo unspecified) | i | i
COc1ccc(S(=O)(=O)Nc2ccc3oc(=O)sc3c2)cc1 | i | i
CCN(CC)c1ccc(NC(=O)C2CC(=O)N(c3cccc(NC(C)=O)c3)C2)c(C)c1 (stereo unspecified) | i | i
C=CCOc1ccc(/C=C2/SC(=Nc3ccccc3)NC2=O)cc1OC | i | i
O=C(Nc1ccc(Cl)cc1)c1cc(S(=O)(=O)NCc2ccccc2)ccc1F | i | i
Cc1ccccc1C(O)c1ccccc1 (stereo unspecified) | i | i
CCCCC1=NN(C(=O)c2ccccc2Cl)C(O)(C(F)(F)F)C1 (stereo unspecified) | i | i
CCCCC(=O)N1CCc2c(c(C(=O)NCc3cccc(C)c3)nn2C)C1 | i | 59
CCn1cc2c3c(cccc31)CN(C(=O)NCc1cccc(OC)c1)CC2 | i | i
COc1ccccc1NC(=O)c1c(NCc2ccccn2)sc2c1CCC(C)C2 (stereo unspecified) | i | i
O=C(C(Cc1ccccc1)N1C(=O)C2C3C=CC(C3)C2C1=O)N1CCOCC1 (stereo unspecified) | i | i
Cc1cccc(-c2noc(C3CCCN3C(=O)COc3ccccc3)n2)c1 (stereo unspecified) | i | i
Cc1oc(C2CCN(C(=O)CCCc3ccccc3)CC2)nc1C(=O)N1CCCCC1 | i | i
CC12C=CC3(CN(Cc4ccccc4)C(=O)C3C1C(=O)NCCc1ccc(Cl)cc1)O2 (stereo unspecified) | i | i
Cc1cccc(NC(=O)Cc2nc(-c3ccccn3)n[nH]2)c1C | i | 99
Cc1ccc(CC(=O)Nc2nnc(C3CC(=O)N(c4ccc(F)cc4)C3)o2)cc1 (stereo unspecified) | i | i
Cc1cc(NC(=O)CSc2nc3ccccc3s2)no1 | i | i
Cc1ccc(NC(=O)c2cc(S(=O)(=O)NC3CCCC3)ccc2F)cc1Cl | i | i
COc1cc(OC)c2c(-c3ccccc3)cc(=O)oc2c1C(CCN1CCCCC1)c1ccc2c(c1)OCO2 (stereo unspecified) | i | 99
CCC(Sc1nc2n[nH]c(C)c2c(=N)n1-c1ccc(C)cc1)C(=O)N1CCCC1 (stereo unspecified) | i | 54
SMILES | Pf apPOL inh | mHTT-CaM PPI inh
COc1cccc(-c2cn3c(n2)N(C(=O)Cc2cccs2)CCC3)c1 | i | 82.4
O=C(CN1CCN(C2c3ccccc3-c3ccccc32)CC1)Nc1ccc(F)c(F)c1 | i | 74
Cc1[nH]n(-c2cccc(Cl)c2)c(=O)c1C=Nc1ccccc1Cl | i | i
CCOc1cc(/C=C2/C(=O)ON=C2C)ccc1OCc1ccc(Br)cc1 | i | i
COC(=O)c1ccccc1NC(=O)c1cc2nc(C)ccc2o1 | i | i
O=S(=O)(Oc1ccccc1N1CCOCC1)c1cccc2nonc12 | i | nt
Cc1ccnc(NC(c2cccc(C)n2)c2ccc3cccnc3c2O)c1 (stereo unspecified) | i | 87
O=[N+]([O-])c1c(Cl)cc(O)c2c1C1C=CCC1C(c1ccc(Cl)cc1)N2 (stereo unspecified) | i | 88
O=C(c1cccc(F)c1)N1CCCC1c1ccc(Cl)cc1 (stereo unspecified) | i | i
O=C(NCCCN1CCCC1)C1CCN(c2nnc3ccccn23)CC1 | i | i
COc1cc(OC)cc(N2CCN(Cc3ccc(F)cc3)C(C)C2=O)c1 (stereo unspecified) | i | 79
O=C1CCCC(=O)N1c1ccc(NC2CCCc3ccccc32)c([N+](=O)[O-])c1 (stereo unspecified) | i | 63.0
COc1ccccc1C(=O)N1CCC2(CC1)NC(=O)N(Cc1ccc(Cl)cc1)C2=O | i | i
CCn1c(C2CCN(C(=O)c3ccc(Cl)cc3)C2)nc2cccnc21 (stereo unspecified) | i | i
COc1ccc(-c2nc3ccc(C)cn3c2NC(=O)C2CCCCC2)cc1OC | i | i
COc1ccccc1NCC(O)CC1C(C)=C(C)c2ccccc21 (stereo unspecified) | i | 63
